The panel holds about 83,000 compounds, 20% with a hit somewhere; the sample as a whole holds those more often.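 Assay: single dose, 48 h. Readout: percent growth (0 = no net growth; negative = cell death). Active: <10.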 Values without a mark were called inactive. Activity calls are given as the source filed them.
Assays:
Test in all cases: NCI-60 one-dose screen, 48 h (100 = growth as untreated, 0 = no growth, -100 = all killed)
Conditions in all cases: 10 µM unless noted
NCI-H23 lung = tested on: NCI-H23 lung
NCI-H226 lung = tested on: NCI-H226 lung
NCI-H322M lung = tested on: NCI-H322M lung
HOP-62 NSCLC = tested on: HOP-62 NSCLC
NCI-H460 lung = tested on: NCI-H460 lung
HOP-92 NSCLC = tested on: HOP-92 NSCLC
NCI-H522 lung = tested on: NCI-H522 lung
A549/ATCC NSCLC = tested on: A549/ATCC NSCLC
786-0 renal = tested on: 786-0 renal
COLO 205 colon = tested on: COLO 205 colon
DU-145 prostate = tested on: DU-145 prostate
K-562 leukemia = tested on: K-562 leukemia
MALME-3M melanoma = tested on: MALME-3M melanoma
MDA-MB-231 breast = tested on: MDA-MB-231 breast
RXF 393 renal = tested on: RXF 393 renal
SF-268 CNS = tested on: SF-268 CNS
SF-295 CNS = tested on: SF-295 CNS
SF-539 CNS = tested on: SF-539 CNS
UACC-257 melanoma = tested on: UACC-257 melanoma
M14 melanoma = tested on: M14 melanoma

Row | Structure (SMILES) | growth (NCI-H23 lung) | growth (NCI-H226 lung) | growth (NCI-H322M lung) | growth (HOP-62 NSCLC) | growth (NCI-H460 lung) | growth (HOP-92 NSCLC) | growth (NCI-H522 lung) | growth (A549/ATCC NSCLC) | growth (786-0 renal) | growth (COLO 205 colon) | growth (DU-145 prostate) | growth (K-562 leukemia) | growth (MALME-3M melanoma) | growth (MDA-MB-231 breast) | growth (RXF 393 renal) | growth (SF-268 CNS) | growth (SF-295 CNS) | growth (SF-539 CNS) | growth (UACC-257 melanoma) | growth (M14 melanoma)
1 | O=c1n(C2OC(CO)C(O)C2O)ccc2nccn12 (stereo not given) | 113% | 110% | 114% | 127% | 99.9% | 105% | 116% | 96% | 103% | 126% | 107% | 102% | 112% | 117% | 162% | 107% | 108% | 112% | 100% | 105%
2 | CCOC(=O)c1c2c(n3ccc(NC(=O)CCN4CCCC4)cc13)C(=O)c1ncccc1C2=O | -72.5% (active) | 63.6% | -76.7% (active) | -68.5% (active) | -79.9% (active) | 56.2% | -37% (active) | -66.6% (active) | -88.2% (active) | 15.4% | -89.3% (active) | -40.3% (active) | 66.3% | -71.2% (active) | 47.5% | -67.8% (active) | 32.2% | -75.8% (active) | 105% | 63.7%
3 | COc1cccc(C2C(C#N)=C(N)Oc3c2ccc2ccccc32)c1 (stereo not given) | 28.4% | 47.1% | 41.7% | 39.6% | 8.32% (active) | 46.5% | 7.11% (active) | 26.2% | 20.6% | -41.8% (active) | 16.9% | 6.44% (active) | 54.4% | 24.2% | 40.7% | 30.9% | 23.5% | -12% (active) | 82% | 9.7% (active)
4 | CCN1C(=O)N(CC)C2C1NN=c1s/c(=C3\C(=O)N(C)c4ccccc43)c(=O)n12 (stereo not given) | 37% | 96.7% | 48.4% | 29.8% | 6.21% (active) | 56.8% | 21.7% | 35.1% | 36.9% | 8.01% (active) | 11.9% | 9.16% (active) | 40.8% | 33.9% | -14.1% (active) | 70.5% | 7.04% (active) | -24.7% (active) | 94.6% | 43.1%
5 | CN1CCN(Cc2ccc(NC(=O)c3cncc(C#Cc4cnc(N)c5ccc(C#N)cc45)c3)cc2C(F)(F)F)CC1 | -22% (active) | -35.1% (active) | 26.6% | 2.55% (active) | -49.3% (active) | -15.2% (active) | 5.63% (active) | -53% (active) | -71.8% (active) | -71.9% (active) | -7.64% (active) | 0.252% (active) | -72.6% (active) | -81.7% (active) | -90.7% (active) | -69.4% (active) | 38.8% | -57.6% (active) | 6.11% (active) | -83.9% (active)
6 | COc1ccc(S(=O)(=O)Oc2ccc(-c3sc4cc(OS(=O)(=O)c5ccc(OC)cc5)ccc4c3C(=O)c3ccc(OCCN4CCCCC4)cc3)cc2)cc1 | 104% | 104% | 98.5% | 95.8% | 105% | 108% | 91.4% | 88.2% | 93% | 109% | 107% | 103% | 92.3% | 108% | 110% | 102% | 93.2% | 95.2% | 93% | 105%
7 | CCCN1C2CCC1/C(=C\c1ccc(OC)cc1)C(=O)/C2=C/c1ccc(OC)cc1 | 67.5% | 71.5% | 92% | 89.1% | 76.9% | 58.1% | 51.2% | 72.6% | 85.2% | 76% | 90% | 35.6% | 57.5% | 74.9% | 92.4% | 83.9% | 76.7% | 105% | 44.4% | 62.1%
8 | COc1ccc(/C=C2/CCc3cc4ccc(OC)cc4[o+]c32)c(O)c1 | 72.7% | 81.5% | 84.6% | 95.9% | 25.3% | 56.1% | 77.5% | 94.9% | -6.35% (active) | 84.1% | 76.7% | 39.1% | 16.9% | 36.7% | 71.4% | 82.2% | 106% | 109% | 87.4% | 26%
